Screening results from PubChem BioAssay.
Fam108B counter – Fam108B inhibition, counter-screen for RBBP9 inhibitors. recombinant Fam108B, FP-Rh probe fluorescence polarization. inhibition, % at 9.51 µM. actives 0.33% (n = 300,000);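 active = inhibition above the screen mean inhibition plus 3 SD, computed separately per campaign, cut at about 18% in these data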;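 also: inhibitors lower polarization as less probe binds the enzyme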
LYPLA2 inh – counter-screen for PME1 inhibitors: inhibitors of human LYPLA2 | inhibition, % at 5.9 µM | O95372 | actives 0.38% (n = 320,000) | recombinant LYPLA2, FP-Rh probe fluorescence polarization;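 active = inhibition above the screen-wide mean plus 3 SD, limit set per campaign, cut at about 26% in these data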;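 also: 0% = LYPLA2 with DMSO and 100% = wells lacking LYPLA2 enzyme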
Target sequence (O95372 whole entry, looked up): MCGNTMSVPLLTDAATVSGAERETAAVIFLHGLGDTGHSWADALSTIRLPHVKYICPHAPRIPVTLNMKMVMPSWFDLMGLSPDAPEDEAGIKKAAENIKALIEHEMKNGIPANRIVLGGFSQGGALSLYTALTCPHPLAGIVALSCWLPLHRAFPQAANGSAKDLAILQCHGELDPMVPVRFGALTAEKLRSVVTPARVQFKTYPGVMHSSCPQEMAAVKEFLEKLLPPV
PREPL inhibitor – inhibitors of human prolyl oligopeptidase-like enzyme PREPL | actives 0.68% (n = 320,000) | inhibition, % at 5.96 µM | recombinant PREPL, fluorescence polarization activity-based probe; in the data active = inhibition above about 43%;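 also: 0% = enzyme with DMSO and 100% = wells lacking enzyme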
LYPLA1 counter – blocks human lysophospholipase 1, a PME1 counter-screen; O75608; inhibition, % at 5.9 µM; actives 0.16% (n = 320,000); recombinant LYPLA1, FP-Rh probe fluorescence polarization;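 active = inhibition above the mean of all tested compounds plus 3 SD, set per campaign, cut at about 14% in these data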;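 also: inhibitors block serine hydrolase probe labeling of LYPLA1 so polarization falls; 0% = enzyme with DMSO and 100% = wells lacking LYPLA1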
MEX-5 binding – C. elegans MEX-5 TCR-2 RNA binding activity; Q9XUB2; MEX-5/FITC-TCR2 RNA binding, fluorescence polarization; active compounds read low; activity score (negative = inhibition of binding), % at 10 µM; actives 0.38% (n = 300,000);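 active = inhibition past about -25% in most replicates, and total fluorescence under double the plate's negative control median, limit read from the data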;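 also: 0% = DMSO and -100% = 5 µM competing unlabeled TCR2 RNA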
PME-1 primary – PME-1 (human) inhibition; inhibition, % at 5.9 µM; actives 0.53% (n = 320,000); Q9Y570; recombinant PME-1, FP-Rh probe fluorescence polarization; AID 2130;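 active = inhibition above the campaign mean of all compounds plus 3 SD, cut at about 26% in these data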;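 also: competitive labeling of PME-1 active site by serine hydrolase directed probe; 0% = PME-1 with DMSO and 100% = wells lacking PME-1 enzyme; inhibitors block probe labeling so polarization falls and inhibition rises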
Target sequence (Q9Y570 whole entry, looked up): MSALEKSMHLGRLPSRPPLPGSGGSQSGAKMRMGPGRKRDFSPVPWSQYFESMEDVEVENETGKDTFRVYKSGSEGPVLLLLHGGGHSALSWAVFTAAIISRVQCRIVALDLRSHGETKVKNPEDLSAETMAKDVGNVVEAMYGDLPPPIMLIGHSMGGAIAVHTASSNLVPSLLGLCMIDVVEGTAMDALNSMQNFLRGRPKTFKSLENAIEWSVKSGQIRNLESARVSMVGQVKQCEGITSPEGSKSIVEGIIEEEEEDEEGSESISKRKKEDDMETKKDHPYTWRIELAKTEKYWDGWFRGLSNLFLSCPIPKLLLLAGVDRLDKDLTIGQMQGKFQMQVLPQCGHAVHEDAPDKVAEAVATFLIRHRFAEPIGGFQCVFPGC
Fam108b confirm – confirmation of mouse Fam108b serine hydrolase inhibitors. shares compounds with Fam108B counter. recombinant Fam108b, FP-Rh probe fluorescence polarization. inhibition, % at 9.51 µM. actives 44% (n = 930);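 active = inhibition above a limit from the primary screen, the mean over all compounds plus 3 SD, cut at about 19% in these data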;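 also: 0% = median of active Fam108b wells and 100% = catalytically dead S170A mutant; inhibitors free the probe so polarization falls as inhibition rises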
Numbers without * were called inactive. Shown are actives, neighbours in structure and some others; about 1.6% of the full set was active somewhere.

What do the screens show for `CCC(=O)NCCc1nc2cc(NC(=O)c3ccc(F)cc3)ccc2n1C`?
Fam108B counter: 4; LYPLA2 inh: 2; PREPL inhibitor: 14; LYPLA1 counter: -4; MEX-5 binding: 1; PME-1 primary: -2

What do the screens show for `Cc1cccc(C)c1OCC(=O)NNC(=O)CCCn1c(=O)oc2ccccc21`?
PREPL inhibitor: 4

What do the screens show for `Oc1c(Br)cc(/C=N/Nc2ccc(Cl)nn2)cc1Br`?
Fam108B counter: 26*; LYPLA2 inh: 3; PREPL inhibitor: 18; LYPLA1 counter: 5; MEX-5 binding: -2; PME-1 primary: 12; Fam108b confirm: -13

What do the screens show for `CCCC(=O)NC(c1ccccc1)c1c(O)ccc2ccccc12` (stereo not drawn)?
Fam108B counter: -4; LYPLA2 inh: 2; PREPL inhibitor: 2; LYPLA1 counter: -3; MEX-5 binding: 0; PME-1 primary: 1

Results for Cc1nn(-c2ccccc2)c(C)c1/C=N/Nc1nc2ccccc2[nH]1 ?
Fam108B counter: 7; LYPLA2 inh: 6; PREPL inhibitor: 29; LYPLA1 counter: 5; MEX-5 binding: 0; PME-1 primary: -78

What do the screens show for `O=C1OC(Nc2cc(Br)cc3cccnc23)c2ccccc21` (stereo not drawn)?
Fam108B counter: 47*; LYPLA2 inh: 17; PREPL inhibitor: 33; LYPLA1 counter: 11; PME-1 primary: 28*; Fam108b confirm: 7

How did C[C@@H]1CN([C@@H](C)CO)C(=O)c2cc(NC(=O)Nc3ccc4c(c3)OCO4)ccc2O[C@H]1CN(C)S(=O)(=O)c1ccc(F)cc1 do in these assays?
PREPL inhibitor: 38

Results for O=c1c(-c2ccccc2)c(-c2ccccc2)oc2cc(O)cc(O)c12 ?
Fam108B counter: 8; LYPLA2 inh: -7; PREPL inhibitor: 8; LYPLA1 counter: -5; MEX-5 binding: -3; PME-1 primary: -4

How did Cc1cccc(N=Nc2c(C)c(C#N)c(O)[nH]c2=O)c1 do in these assays?
Fam108B counter: 1; LYPLA2 inh: -4; PREPL inhibitor: 5; LYPLA1 counter: -3; MEX-5 binding: -1; PME-1 primary: -2

What do the screens show for `COc1ccc(N2CCN(C(=O)c3c(-c4c(F)cccc4Cl)noc3C)CC2)cc1`?
Fam108B counter: 0; LYPLA2 inh: -2; PREPL inhibitor: -2; LYPLA1 counter: -4; MEX-5 binding: 1; PME-1 primary: 1

How did CCN(CC)c1ccc(/C=C(/C#N)c2nc3ccccc3[nH]2)c(OC(C)C)c1 do in these assays?
Fam108B counter: 20*; LYPLA2 inh: -3; PREPL inhibitor: 20; LYPLA1 counter: -10; MEX-5 binding: -33*; PME-1 primary: 9; Fam108b confirm: 0

Results for O=C(Cn1c(=O)n(CC2CCCO2)c(=O)c2ccccc21)N1CCN(c2ccccc2)CC1 (stereo not drawn) ?
Fam108B counter: 7; LYPLA2 inh: 2; PREPL inhibitor: 26; LYPLA1 counter: -3; MEX-5 binding: -3; PME-1 primary: -7

Results for CCN(CC)S(=O)(=O)c1ccc(N/N=C/c2ccc(O)cc2O)nc1 ?
Fam108B counter: 22*; LYPLA2 inh: -1; PREPL inhibitor: 11; LYPLA1 counter: -5; MEX-5 binding: 0; PME-1 primary: 48*; Fam108b confirm: 6

What do the screens show for `COc1ccc(S(=O)(=O)N(C)C2(C)CCS(=O)(=O)C2)cc1OC` (stereo not drawn)?
Fam108B counter: 3; LYPLA2 inh: 5; PREPL inhibitor: -1; LYPLA1 counter: 6; MEX-5 binding: -2; PME-1 primary: -4

How did Cc1cc(C)c(Nc2cc(S(=O)(=O)O)c(N)c3c2C(=O)c2ccccc2C3=O)c(C)c1 do in these assays?
Fam108B counter: 70*; LYPLA2 inh: 27*; PREPL inhibitor: 57*; LYPLA1 counter: 55*; PME-1 primary: 64*; Fam108b confirm: 93*

What do the screens show for `O=[N+]([O-])c1ccc(N2CCN(c3ccc(F)cc3)CC2)cc1`?
Fam108B counter: -3; LYPLA2 inh: -6; PREPL inhibitor: 30; LYPLA1 counter: -3; MEX-5 binding: 2; PME-1 primary: 1

Results for O=C(NN1C(=O)/C(=C/C=C/c2ccco2)SC1=S)c1ccccc1O ?
Fam108B counter: 44*; LYPLA2 inh: -14; PREPL inhibitor: 11; LYPLA1 counter: -13; MEX-5 binding: -15; PME-1 primary: -33; Fam108b confirm: 25*

How did O=C(c1cccc(C(=O)N2CCN(c3ncccn3)CC2)c1)N1CCN(c2ncccn2)CC1 do in these assays?
Fam108B counter: 1; LYPLA2 inh: 0; PREPL inhibitor: 20; LYPLA1 counter: -1; MEX-5 binding: 2; PME-1 primary: 7

How did COc1ccc(CNS(=O)(=O)c2ccc(-n3cccn3)cc2)cc1 do in these assays?
Fam108B counter: 1; LYPLA2 inh: 1; PREPL inhibitor: 0; LYPLA1 counter: 2; MEX-5 binding: -1; PME-1 primary: 1

Results for O=c1[nH]n2c(=O)c3c([nH]c2c1N=Nc1cccc(Cl)c1)CCC3 ?
Fam108B counter: 21*; LYPLA2 inh: 4; PREPL inhibitor: 27; LYPLA1 counter: 8; MEX-5 binding: -4; PME-1 primary: 56*; Fam108b confirm: 15

What do the screens show for `CC(=O)NC1=NN(C(C)=O)C(C)(c2ccco2)S1` (stereo not drawn)?
Fam108B counter: 22*; LYPLA2 inh: -7; PREPL inhibitor: 4; LYPLA1 counter: -1; MEX-5 binding: -2; PME-1 primary: 4; Fam108b confirm: 3

How did O=C(N/N=C/c1c[nH]c2ccccc12)c1ccn(Cc2ccc(Cl)cc2Cl)n1 do in these assays?
Fam108B counter: 21*; LYPLA2 inh: 1; PREPL inhibitor: 33; LYPLA1 counter: -10; MEX-5 binding: 0; PME-1 primary: 17; Fam108b confirm: 0

How did O=c1cc(CSc2ccc(Cl)cc2)[nH]c2[nH]n(-c3ccccc3)c(=O)c12 do in these assays?
Fam108B counter: 19*; LYPLA2 inh: 7; PREPL inhibitor: 37; LYPLA1 counter: -4; MEX-5 binding: -6; PME-1 primary: 10; Fam108b confirm: -2

Results for Cc1[nH]c2ccccc2c1/C=N/NC(=O)c1cccc(S(=O)(=O)Nc2cccc(C(F)(F)F)c2)c1 ?
Fam108B counter: 40*; LYPLA2 inh: -17; PREPL inhibitor: 15; LYPLA1 counter: -10; MEX-5 binding: -4; PME-1 primary: 21; Fam108b confirm: 32*

What do the screens show for `O=C(O)CCNS(=O)(=O)c1cccc(Br)c1`?
Fam108B counter: 2; LYPLA2 inh: 1; PREPL inhibitor: -4; LYPLA1 counter: 0; MEX-5 binding: 1; PME-1 primary: -1

How did CCOc1cccc(C2C(C#N)=C(N)Oc3cc(C)oc(=O)c32)c1OCC (stereo not drawn) do in these assays?
Fam108B counter: 3; LYPLA2 inh: 0; PREPL inhibitor: 0; LYPLA1 counter: 0; MEX-5 binding: 0; PME-1 primary: 1

Results for N#C/C(=N\Nc1ccc(F)cc1)C(=O)C1CC1 ?
Fam108B counter: -1; LYPLA2 inh: 4; PREPL inhibitor: 14; LYPLA1 counter: -2; MEX-5 binding: -2; PME-1 primary: 4
